This is part of a sample that, as a whole, favours compounds with a hit. Of some 83,000 tested, about 20% had one in any assay.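 Growth was measured after 48 h exposure to one concentration of compound in 96-well plates. Values under 10 count as active.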 A number with no mark means an inactive call. Calls of active or inactive are those of the source.

Among the test systems are SR leukemia; RPMI-8226 leukemia; OVCAR-8 ovarian; OVCAR-5 ovarian; OVCAR-4 ovarian; SK-OV-3 ovarian; IGROV1 ovarian; OVCAR-3 ovarian; HS 578T breast; NCI/ADR-RES ovarian.
Common to all, as to test: NCI-60 one-dose screen, 48 h (100 = growth as untreated, 0 = no growth, -100 = all killed)
Conditions in all cases: 10 µM unless noted

Take `CN1CCCN(C(c2ccccc2)c2ccc(Br)cc2)CC1` (stereo not given): the growth with SR leukemia is 4.87% (active); with RPMI-8226 leukemia, 84.1%; in the experiment on OVCAR-8 ovarian, 93.9%; in the experiment with OVCAR-5 ovarian, 92.6%; in the experiment with OVCAR-4 ovarian, 84.7%; in the experiment on SK-OV-3 ovarian, 81.5%. The growth in the experiment with IGROV1 ovarian was 78.6%; in the experiment on OVCAR-3 ovarian, 69.9%; in the experiment with HS 578T breast, 42.4%; with NCI/ADR-RES ovarian, 79.1%.

Regarding `CSc1nsc(N)n1`, the growth in the experiment with SR leukemia was 98.4%; in the experiment on RPMI-8226 leukemia, 114%; in the experiment with OVCAR-8 ovarian, 105%; in the experiment with OVCAR-5 ovarian it was 107%; with OVCAR-4 ovarian it was 104%; in the experiment on SK-OV-3 ovarian, 105%. The growth was 97.6% with IGROV1 ovarian, 110% in the experiment with OVCAR-3 ovarian, 90.7% in the experiment with HS 578T breast and 101% in the experiment with NCI/ADR-RES ovarian.

On to `CC(=O)c1cccs1`, for which the growth was 92.9% in the experiment on SR leukemia; 110% in the experiment on RPMI-8226 leukemia; 102% in the experiment on OVCAR-8 ovarian; 103% with OVCAR-5 ovarian; 106% with OVCAR-4 ovarian; 99% with SK-OV-3 ovarian. In addition, the growth with IGROV1 ovarian was 110%; in the experiment with OVCAR-3 ovarian, 103%; in the experiment on HS 578T breast, 99.2%; with NCI/ADR-RES ovarian it was 95.6%.

For `Nc1cccc2cccc(O)c12`, the growth with SR leukemia is 58.5%; with RPMI-8226 leukemia, 85.5%; in the experiment on OVCAR-8 ovarian, 86.7%; with OVCAR-5 ovarian it was 103%; with OVCAR-4 ovarian, 83.1%; in the experiment with SK-OV-3 ovarian it was 100%. In addition, the growth was 76% in the experiment with IGROV1 ovarian, 87.1% with OVCAR-3 ovarian, 82.1% in the experiment on HS 578T breast and 95.5% in the experiment with NCI/ADR-RES ovarian.

For the compound `ClCC(Cl)C1CCC(Cl)C(Cl)C1` (stereo not given), the growth was 99.5% in the experiment with SR leukemia; 100% in the experiment on RPMI-8226 leukemia; 95.6% in the experiment with OVCAR-8 ovarian; 105% in the experiment on OVCAR-5 ovarian; 104% in the experiment with OVCAR-4 ovarian; 100% in the experiment with SK-OV-3 ovarian. In addition, the growth in the experiment with IGROV1 ovarian was 117%; in the experiment on OVCAR-3 ovarian, 114%; with HS 578T breast, 103%; with NCI/ADR-RES ovarian, 104%.

For `Nc1c(O)c(S(=O)(=O)O)c(O)c2c1C(=O)c1ccccc1C2=O`, the growth is 13.8% in the experiment on SR leukemia; 11.5% with RPMI-8226 leukemia; 27.8% in the experiment on OVCAR-8 ovarian; 42.8% in the experiment on OVCAR-5 ovarian; 26.1% with OVCAR-4 ovarian; 22.9% with SK-OV-3 ovarian. The growth is 19.2% in the experiment on IGROV1 ovarian, 8.87% (active) in the experiment with OVCAR-3 ovarian, 59.7% with HS 578T breast and 17.8% in the experiment with NCI/ADR-RES ovarian.

As to `C=CCS(C)(=O)=O`, the growth is 99.4% in the experiment with SR leukemia; 104% with RPMI-8226 leukemia; 95.4% with OVCAR-8 ovarian; 101% in the experiment with OVCAR-5 ovarian; 113% with OVCAR-4 ovarian; 90.3% in the experiment with SK-OV-3 ovarian. In addition, the growth in the experiment on IGROV1 ovarian was 112%; in the experiment on OVCAR-3 ovarian, 108%; in the experiment on HS 578T breast it was 89.2%; in the experiment on NCI/ADR-RES ovarian it was 104%.

Take `NC(=O)NCCO`: the growth in the experiment with SR leukemia was 96.2%; with RPMI-8226 leukemia, 101%; in the experiment with OVCAR-8 ovarian it was 99.8%; in the experiment with OVCAR-5 ovarian it was 106%; with OVCAR-4 ovarian, 110%; in the experiment with SK-OV-3 ovarian, 110%. The growth in the experiment on IGROV1 ovarian was 105%; in the experiment with OVCAR-3 ovarian it was 106%; in the experiment with HS 578T breast, 94.2%; with NCI/ADR-RES ovarian, 97.7%.

Take `C1C[S+]2CC[S+]1CC2`: the growth is 101% in the experiment on SR leukemia; 95.1% in the experiment on RPMI-8226 leukemia; 96% with OVCAR-8 ovarian; 107% in the experiment with OVCAR-5 ovarian; 115% in the experiment with OVCAR-4 ovarian; 100% with SK-OV-3 ovarian. Further, the growth is 106% in the experiment on IGROV1 ovarian, 102% in the experiment on OVCAR-3 ovarian, 108% in the experiment with HS 578T breast and 99.3% with NCI/ADR-RES ovarian.

With `COc1nc(Nc2cccc(C(F)(F)F)c2)nc(OC)n1`, the growth with SR leukemia was 95%; with RPMI-8226 leukemia, 94.7%; in the experiment on OVCAR-8 ovarian, 96%; in the experiment with OVCAR-5 ovarian, 116%; in the experiment with OVCAR-4 ovarian it was 105%; with SK-OV-3 ovarian, 97.9%. In addition, the growth was 93.1% with IGROV1 ovarian, 103% with OVCAR-3 ovarian, 98.6% with HS 578T breast and 104% in the experiment with NCI/ADR-RES ovarian.

As for `O=S(=O)(O)c1ccc(O)c(C2CCCCC2)c1`, the growth with SR leukemia is 98.3%; with RPMI-8226 leukemia it was 105%; in the experiment with OVCAR-8 ovarian it was 102%; with OVCAR-5 ovarian, 103%; in the experiment on OVCAR-4 ovarian, 94.4%; with SK-OV-3 ovarian it was 97.1%. The growth in the experiment on IGROV1 ovarian was 107%; in the experiment on OVCAR-3 ovarian it was 113%; in the experiment on HS 578T breast, 116%; in the experiment on NCI/ADR-RES ovarian, 118%.

Take `Cc1ccccc1NC(=O)Oc1ccc(Cl)cc1C(=O)c1ccccc1`: the growth in the experiment on SR leukemia is 94.2%; in the experiment on RPMI-8226 leukemia it was 85.6%; in the experiment on OVCAR-8 ovarian, 91.4%; in the experiment with OVCAR-5 ovarian it was 105%; in the experiment on OVCAR-4 ovarian it was 102%; with SK-OV-3 ovarian, 95.4%. Further, the growth in the experiment with IGROV1 ovarian is 101%; with OVCAR-3 ovarian, 95.3%; with HS 578T breast, 84.3%; with NCI/ADR-RES ovarian it was 97%.

Turning to `COC1CC(OC(=O)c2ccc([N+](=O)[O-])cc2)C(COC(=O)c2ccc([N+](=O)[O-])cc2)O1` (stereo not given), the growth with SR leukemia is 85.9%; in the experiment with RPMI-8226 leukemia, 101%; with OVCAR-8 ovarian, 91.2%; in the experiment with OVCAR-5 ovarian it was 99.7%; in the experiment on OVCAR-4 ovarian it was 97%; in the experiment with SK-OV-3 ovarian it was 107%. Further, the growth in the experiment on IGROV1 ovarian was 126%; in the experiment on OVCAR-3 ovarian, 111%; with HS 578T breast it was 109%; with NCI/ADR-RES ovarian, 108%.

The record behind these values is PubChem BioAssay (NCI).
